These results are taken from ChEMBL document CHEMBL1961873, “Compounds: GSK PKIS; Assays: Nanosyn kinase panel” (2012).

Experiment [1] addresses Mast/stem cell growth factor receptor Kit (Homo sapiens) (UniProt P10721). The following applies: at 1 µM.
Experiment [2] relates to Mast/stem cell growth factor receptor Kit (Homo sapiens), P10721 [D816V]. The following applies: at 0.1 µM.
Experiment [3] has the same test system. The following applies: at 1 µM.
For experiment [4], the system named is Mast/stem cell growth factor receptor Kit (Homo sapiens), P10721 [T670I]. The following applies: at 0.1 µM.
Mast/stem cell growth factor receptor Kit (Homo sapiens), P10721 [T670I], sequence (P10721 whole entry T670I): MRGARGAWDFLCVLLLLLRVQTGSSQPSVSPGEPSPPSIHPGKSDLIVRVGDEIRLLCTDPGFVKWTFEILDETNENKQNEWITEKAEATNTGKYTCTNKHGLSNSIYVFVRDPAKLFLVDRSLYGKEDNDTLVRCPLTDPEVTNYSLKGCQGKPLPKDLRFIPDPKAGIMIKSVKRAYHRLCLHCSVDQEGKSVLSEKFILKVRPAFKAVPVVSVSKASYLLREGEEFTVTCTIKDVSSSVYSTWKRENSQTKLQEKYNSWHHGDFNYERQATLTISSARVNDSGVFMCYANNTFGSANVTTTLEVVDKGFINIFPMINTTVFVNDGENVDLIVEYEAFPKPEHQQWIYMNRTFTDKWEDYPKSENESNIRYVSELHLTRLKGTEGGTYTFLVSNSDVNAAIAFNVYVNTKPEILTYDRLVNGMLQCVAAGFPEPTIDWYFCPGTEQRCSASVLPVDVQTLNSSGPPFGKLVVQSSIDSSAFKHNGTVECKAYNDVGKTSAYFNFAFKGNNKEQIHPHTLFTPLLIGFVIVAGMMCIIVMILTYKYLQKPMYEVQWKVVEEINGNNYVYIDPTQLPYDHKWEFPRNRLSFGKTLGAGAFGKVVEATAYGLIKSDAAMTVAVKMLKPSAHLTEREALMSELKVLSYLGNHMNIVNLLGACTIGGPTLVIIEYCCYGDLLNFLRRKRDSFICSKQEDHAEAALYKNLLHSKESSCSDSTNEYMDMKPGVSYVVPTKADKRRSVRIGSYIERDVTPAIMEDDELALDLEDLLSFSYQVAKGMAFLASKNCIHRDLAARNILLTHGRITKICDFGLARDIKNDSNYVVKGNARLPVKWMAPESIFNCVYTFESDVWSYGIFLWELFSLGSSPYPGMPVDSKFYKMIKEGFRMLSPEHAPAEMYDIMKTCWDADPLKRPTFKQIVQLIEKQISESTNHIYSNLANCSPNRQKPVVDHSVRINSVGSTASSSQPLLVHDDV
The test system is the same in experiment [5]. The following applies: at 1 µM.
Experiment [6] concerns Mast/stem cell growth factor receptor Kit (Homo sapiens), P10721 [V560G]. The following applies: at 0.1 µM.
Mast/stem cell growth factor receptor Kit (Homo sapiens), P10721 [V560G], sequence (P10721 whole entry V560G): as the sequence (P10721 whole entry T670I) above, with V560G, I670T counted along it
Experiment [7] shares this test system. To be noted: at 1 µM.
The target of experiment [8] is Tyrosine-protein kinase Lck (Homo sapiens) (UniProt P06239). To be noted: at 0.1 µM.
Tyrosine-protein kinase Lck (Homo sapiens), sequence (P06239 2-509 limits assumed): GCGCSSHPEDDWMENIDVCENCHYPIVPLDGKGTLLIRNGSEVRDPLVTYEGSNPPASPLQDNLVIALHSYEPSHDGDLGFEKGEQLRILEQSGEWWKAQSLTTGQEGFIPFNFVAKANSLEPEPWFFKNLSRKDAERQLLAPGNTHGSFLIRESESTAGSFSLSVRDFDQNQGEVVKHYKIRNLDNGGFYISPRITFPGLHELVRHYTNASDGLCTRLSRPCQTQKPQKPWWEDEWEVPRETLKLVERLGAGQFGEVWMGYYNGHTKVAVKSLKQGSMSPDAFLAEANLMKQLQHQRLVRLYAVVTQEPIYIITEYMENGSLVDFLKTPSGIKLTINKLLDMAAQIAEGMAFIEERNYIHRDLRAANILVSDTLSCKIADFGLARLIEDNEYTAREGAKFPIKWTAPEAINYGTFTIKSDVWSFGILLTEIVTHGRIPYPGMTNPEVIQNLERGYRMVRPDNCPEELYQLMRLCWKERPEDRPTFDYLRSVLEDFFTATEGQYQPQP
The target is the same in experiment [9]. To be noted: at 1 µM.
For experiment [10], the target named is Leukocyte tyrosine kinase receptor (Homo sapiens) (UniProt P29376). To be noted: at 0.1 µM.
Leukocyte tyrosine kinase receptor (Homo sapiens), sequence (P29376 whole entry): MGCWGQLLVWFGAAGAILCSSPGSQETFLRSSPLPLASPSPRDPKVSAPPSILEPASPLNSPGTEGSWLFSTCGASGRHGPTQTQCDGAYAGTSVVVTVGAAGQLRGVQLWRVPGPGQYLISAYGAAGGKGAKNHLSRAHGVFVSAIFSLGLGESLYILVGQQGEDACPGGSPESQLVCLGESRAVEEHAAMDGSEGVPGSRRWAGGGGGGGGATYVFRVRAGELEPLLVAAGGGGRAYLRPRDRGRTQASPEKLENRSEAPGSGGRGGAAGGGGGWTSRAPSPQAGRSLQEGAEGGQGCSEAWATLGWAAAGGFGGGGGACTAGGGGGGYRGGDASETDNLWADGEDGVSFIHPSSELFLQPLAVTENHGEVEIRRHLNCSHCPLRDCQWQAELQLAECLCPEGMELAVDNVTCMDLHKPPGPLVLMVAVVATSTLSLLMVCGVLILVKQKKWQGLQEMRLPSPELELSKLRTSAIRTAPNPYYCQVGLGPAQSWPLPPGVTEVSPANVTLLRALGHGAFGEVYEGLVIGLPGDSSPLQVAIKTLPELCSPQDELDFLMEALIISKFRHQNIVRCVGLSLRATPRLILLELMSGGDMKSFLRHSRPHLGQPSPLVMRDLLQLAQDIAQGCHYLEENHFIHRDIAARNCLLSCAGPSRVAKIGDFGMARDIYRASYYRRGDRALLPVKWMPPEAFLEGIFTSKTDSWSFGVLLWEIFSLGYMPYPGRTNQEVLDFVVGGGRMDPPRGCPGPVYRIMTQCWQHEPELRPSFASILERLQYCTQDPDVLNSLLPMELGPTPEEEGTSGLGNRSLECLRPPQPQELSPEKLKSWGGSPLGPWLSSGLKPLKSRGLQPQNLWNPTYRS
Experiment [11] shares this target. The following applies: at 1 µM.
In experiment [12] the target is Tyrosine-protein kinase Lyn (Homo sapiens) (UniProt P07948). To be noted: at 0.1 µM.
Tyrosine-protein kinase Lyn (Homo sapiens), sequence (P07948 2-512 limits assumed): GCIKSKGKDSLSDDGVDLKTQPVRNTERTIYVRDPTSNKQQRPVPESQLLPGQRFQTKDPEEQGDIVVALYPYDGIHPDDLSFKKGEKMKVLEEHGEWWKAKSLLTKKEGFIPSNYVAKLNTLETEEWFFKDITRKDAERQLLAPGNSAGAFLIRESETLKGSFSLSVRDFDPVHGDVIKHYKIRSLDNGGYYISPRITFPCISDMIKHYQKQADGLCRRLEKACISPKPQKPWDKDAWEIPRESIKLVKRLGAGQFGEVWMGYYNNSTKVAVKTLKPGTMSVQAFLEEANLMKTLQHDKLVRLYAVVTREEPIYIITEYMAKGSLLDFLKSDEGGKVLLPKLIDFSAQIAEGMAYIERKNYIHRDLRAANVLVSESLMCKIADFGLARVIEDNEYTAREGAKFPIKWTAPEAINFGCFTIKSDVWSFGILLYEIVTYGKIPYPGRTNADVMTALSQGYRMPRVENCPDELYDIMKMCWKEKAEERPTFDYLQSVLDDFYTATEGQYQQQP
The target is the same in experiment [13]. The following applies: at 1 µM.
Experiment [14] shares this target. To be noted: at 0.1 µM. This is another data set of the same source.
Experiment [15] has the same target. The following applies: at 1 µM. The source holds these as a separate data set.
Experiment [16] deals with T1, Tyrosine-protein kinase Mer (Homo sapiens) (UniProt Q12866).
T1 sequence (whole entry): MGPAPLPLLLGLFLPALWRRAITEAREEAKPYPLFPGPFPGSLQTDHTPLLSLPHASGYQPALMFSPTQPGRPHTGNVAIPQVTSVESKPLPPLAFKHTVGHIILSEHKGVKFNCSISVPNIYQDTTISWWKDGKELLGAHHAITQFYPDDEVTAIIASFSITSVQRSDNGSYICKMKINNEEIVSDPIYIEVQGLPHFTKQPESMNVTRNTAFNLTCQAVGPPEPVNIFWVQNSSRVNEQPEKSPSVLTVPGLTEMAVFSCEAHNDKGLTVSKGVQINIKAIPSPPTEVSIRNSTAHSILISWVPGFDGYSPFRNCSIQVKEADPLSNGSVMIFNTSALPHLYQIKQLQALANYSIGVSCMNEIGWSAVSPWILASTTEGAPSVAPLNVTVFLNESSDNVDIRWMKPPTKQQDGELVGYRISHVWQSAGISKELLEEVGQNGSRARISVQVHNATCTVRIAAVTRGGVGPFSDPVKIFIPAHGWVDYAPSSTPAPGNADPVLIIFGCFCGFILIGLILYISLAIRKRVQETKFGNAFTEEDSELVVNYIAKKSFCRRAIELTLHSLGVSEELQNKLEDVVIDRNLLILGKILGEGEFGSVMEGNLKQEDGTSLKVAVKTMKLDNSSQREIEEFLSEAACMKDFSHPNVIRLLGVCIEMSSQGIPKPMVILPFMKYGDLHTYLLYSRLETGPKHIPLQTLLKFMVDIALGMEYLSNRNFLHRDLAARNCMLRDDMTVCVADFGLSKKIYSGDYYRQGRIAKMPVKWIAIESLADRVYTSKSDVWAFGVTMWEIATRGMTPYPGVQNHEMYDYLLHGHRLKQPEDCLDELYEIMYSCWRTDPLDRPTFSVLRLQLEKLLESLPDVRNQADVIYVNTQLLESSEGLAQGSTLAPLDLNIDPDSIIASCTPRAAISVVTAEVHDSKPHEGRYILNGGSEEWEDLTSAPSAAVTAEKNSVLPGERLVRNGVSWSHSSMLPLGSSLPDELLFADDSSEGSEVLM
The following applies: at 0.1 µM.

Experiment [17] addresses T1, Tyrosine-protein kinase Mer (Homo sapiens). To be noted: at 1 µM.
The target of experiment [18] is Hepatocyte growth factor receptor (Homo sapiens) (UniProt P08581). To be noted: at 0.1 µM.
Hepatocyte growth factor receptor (Homo sapiens), sequence (P08581 whole entry): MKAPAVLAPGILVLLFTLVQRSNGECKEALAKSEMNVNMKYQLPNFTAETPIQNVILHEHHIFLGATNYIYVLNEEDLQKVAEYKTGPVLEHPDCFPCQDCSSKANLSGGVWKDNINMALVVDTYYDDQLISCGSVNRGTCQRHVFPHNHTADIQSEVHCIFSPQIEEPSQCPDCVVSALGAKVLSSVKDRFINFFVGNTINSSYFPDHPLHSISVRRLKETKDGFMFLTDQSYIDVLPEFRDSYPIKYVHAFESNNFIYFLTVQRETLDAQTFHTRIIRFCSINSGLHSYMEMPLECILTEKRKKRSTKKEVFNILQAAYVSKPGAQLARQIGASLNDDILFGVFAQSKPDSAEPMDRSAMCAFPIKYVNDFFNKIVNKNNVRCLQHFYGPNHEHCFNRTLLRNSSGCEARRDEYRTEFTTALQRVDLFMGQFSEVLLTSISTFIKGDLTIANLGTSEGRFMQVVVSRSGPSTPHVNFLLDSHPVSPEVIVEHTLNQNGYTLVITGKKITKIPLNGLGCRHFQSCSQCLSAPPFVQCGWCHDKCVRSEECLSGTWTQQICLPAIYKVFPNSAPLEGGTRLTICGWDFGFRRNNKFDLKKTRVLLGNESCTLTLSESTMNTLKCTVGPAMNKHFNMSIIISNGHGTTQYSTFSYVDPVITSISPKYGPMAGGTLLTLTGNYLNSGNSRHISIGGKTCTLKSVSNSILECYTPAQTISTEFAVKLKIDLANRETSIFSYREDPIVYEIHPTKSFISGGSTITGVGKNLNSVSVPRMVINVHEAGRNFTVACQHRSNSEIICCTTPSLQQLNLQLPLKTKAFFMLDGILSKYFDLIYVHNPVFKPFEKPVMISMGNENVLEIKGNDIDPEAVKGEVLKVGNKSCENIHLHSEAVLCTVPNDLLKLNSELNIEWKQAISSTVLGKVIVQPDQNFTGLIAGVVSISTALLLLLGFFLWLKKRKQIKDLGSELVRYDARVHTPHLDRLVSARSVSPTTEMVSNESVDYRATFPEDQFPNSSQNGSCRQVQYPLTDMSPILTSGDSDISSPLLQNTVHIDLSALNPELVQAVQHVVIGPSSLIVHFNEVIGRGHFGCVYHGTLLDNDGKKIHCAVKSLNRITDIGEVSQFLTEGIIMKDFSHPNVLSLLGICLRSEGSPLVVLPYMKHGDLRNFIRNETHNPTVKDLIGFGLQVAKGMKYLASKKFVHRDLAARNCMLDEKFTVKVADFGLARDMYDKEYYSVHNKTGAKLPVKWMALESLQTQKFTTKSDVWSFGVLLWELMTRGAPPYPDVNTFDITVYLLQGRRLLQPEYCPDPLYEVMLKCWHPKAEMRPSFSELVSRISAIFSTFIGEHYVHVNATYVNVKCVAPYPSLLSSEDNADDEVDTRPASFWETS
For experiment [19] the target is unchanged. The following applies: at 1 µM.
The target of experiment [20] is T2, Muscle, skeletal receptor tyrosine-protein kinase (Homo sapiens) (UniProt O15146).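 Note: values are mean inhibition of MuSK from the GSK PKIS kinase screening panel.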
T2 sequence (whole entry): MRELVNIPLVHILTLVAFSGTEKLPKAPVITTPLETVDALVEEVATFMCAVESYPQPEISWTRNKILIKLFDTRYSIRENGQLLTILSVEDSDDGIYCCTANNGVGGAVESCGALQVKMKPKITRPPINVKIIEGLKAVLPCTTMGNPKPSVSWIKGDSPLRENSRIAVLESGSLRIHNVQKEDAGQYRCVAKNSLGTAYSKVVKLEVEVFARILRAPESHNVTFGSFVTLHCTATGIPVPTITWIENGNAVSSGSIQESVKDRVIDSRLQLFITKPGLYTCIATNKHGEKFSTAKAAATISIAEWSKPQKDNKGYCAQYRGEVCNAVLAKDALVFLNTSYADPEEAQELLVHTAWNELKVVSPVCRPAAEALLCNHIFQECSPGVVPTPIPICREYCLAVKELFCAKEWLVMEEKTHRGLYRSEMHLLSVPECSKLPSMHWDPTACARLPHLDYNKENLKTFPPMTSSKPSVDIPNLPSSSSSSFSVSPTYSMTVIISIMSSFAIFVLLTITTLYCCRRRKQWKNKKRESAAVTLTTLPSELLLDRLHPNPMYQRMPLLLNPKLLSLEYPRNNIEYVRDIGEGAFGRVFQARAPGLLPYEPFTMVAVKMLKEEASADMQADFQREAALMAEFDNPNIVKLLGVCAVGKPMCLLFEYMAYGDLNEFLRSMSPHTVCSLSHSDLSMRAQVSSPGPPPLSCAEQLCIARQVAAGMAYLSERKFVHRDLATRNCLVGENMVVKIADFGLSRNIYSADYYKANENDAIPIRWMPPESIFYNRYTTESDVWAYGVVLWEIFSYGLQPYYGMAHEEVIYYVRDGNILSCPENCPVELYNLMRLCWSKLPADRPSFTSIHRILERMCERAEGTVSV
The following applies: at 0.1 µM.

Mast/stem cell growth factor receptor Kit (Homo sapiens), sequence (P10721 whole entry): as the sequence (P10721 whole entry T670I) above, with I670T counted along it
Mast/stem cell growth factor receptor Kit (Homo sapiens), P10721 [D816V], sequence (P10721 whole entry D816V): as the sequence (P10721 whole entry T670I) above, with I670T, D816V counted along it

Take `CS(=O)(=O)CCNCc1ccc(-c2ccc3ncnc(Nc4ccc(OCc5ccccc5)c(C(F)(F)F)c4)c3c2)o1`: the inhibition – broadly, the drop in the measured response relative to a control, in per cent – is 4.84% in experiment [1]; 2.36% in [2]; 4.65% in experiment [3]; 3.39% in experiment [4]; 2.42% in experiment [5]; 1.13% in [6]. Besides, the inhibition is -2.89% in [7]; 3.56% in experiment [8]; 5.95% in experiment [9]; 3.91% in experiment [10]; 3.64% in [11]; 4.35% in experiment [12]. Also, the inhibition is 10.4% in experiment [13]; 2.65% in experiment [14]; 2.28% in experiment [15]; -0.65% in [16]; 1.81% in experiment [17]; 0.49% in [18]. Also, the results for the inhibition in [19] and in experiment [20] were 5.8% and 1.44%, respectively.

Consider `COc1cccc(-n2ncc3c(N/N=C/c4ccc(F)cc4)ncnc32)c1`, for which the inhibition in [1] is 17.1%; in [2] it was 7.16%; in experiment [3], 7.84%; in experiment [4], 5.29%; in [5], 5.91%; in [6] it was -0.37%. In addition, the inhibition was 5.46% in experiment [7]; 13.5% in experiment [8]; 45.5% in experiment [9]; 4.1% in experiment [10]; 3.69% in experiment [11]; 19.6% in experiment [12]. Further, the inhibition in [13] amounted to 48.7%; in experiment [14], 14.6%; in experiment [15], 43.9%; in [16], 3.7%; in experiment [17], 5.19%; in experiment [18] it was 2.87%. Also, the inhibition in experiment [19] amounted to 16.6%; in [20], 3.89%.

Consider `CC(=O)NCc1cccc(C#Cc2cncnc2Nc2ccc(OCc3cccc(F)c3)c(Cl)c2)c1`, for which the inhibition was 0.4% in experiment [1]; -2.07% in [2]; -2.37% in [3]; 1.52% in experiment [4]; 1.39% in experiment [5]; 1.82% in experiment [6]. For the same compound, the inhibition in experiment [7] was -0.41%; in [8], 0.34%; in experiment [9], 1.6%; in experiment [10], 1.56%; in experiment [11] it was 0.67%; in experiment [12], -0.07%. Besides, the inhibition is -0.62% in experiment [13]; -0.59% in experiment [14]; -1.18% in experiment [15]; 0.61% in experiment [16]; 2.93% in experiment [17]; 4.9% in experiment [18]. In addition, the results for the inhibition in experiment [19] and in [20] were 1.83% and -0.6%, respectively.

As for `CCn1c(-c2nonc2N)nc2cnc(Oc3cccc(NC(=O)c4ccc(N(C)C)cc4)c3)cc21`, the inhibition in experiment [1] is 1.33%; in experiment [2], 0.14%; in [3], -1.44%; in experiment [4], 0.35%; in experiment [5], -0.9%; in [6], -2.78%. Also, the inhibition in experiment [7] was 2.28%; in [8], -0.65%; in experiment [9], 1.33%; in [10], 1.6%; in experiment [11] it was 0.1%; in [12], 1.48%. Also, the inhibition in experiment [13] is 1.6%; in experiment [14], 0.82%; in [15], 1.31%; in [16], 0.23%; in experiment [17] it was 0.04%; in [18], -1.57%. Moreover, the values for the inhibition in [19] and in [20] were -4.37% and 2.84%, respectively.

As to `NC(=O)c1sc(-n2cnc3ccc(C(F)(F)F)cc32)cc1OCc1ccccc1Br`, the inhibition is 5.18% in experiment [1]; 5.27% in experiment [2]; 5.73% in [3]; 2.58% in experiment [4]; 3.8% in [5]; -0.43% in experiment [6]. For the same compound, the inhibition in experiment [7] is -0.61%; in experiment [8], -0.17%; in [9], 1.85%; in [10], 3.16%; in experiment [11] it was 3.98%; in experiment [12], 5.8%. For the same compound, the inhibition in experiment [13] came out at 6.03%; in [14], 2.92%; in experiment [15], 3.3%; in experiment [16], 1.71%; in experiment [17], 1.36%; in [18], 3.13%. Further, the figures for the inhibition in experiment [19] and in [20] were -0.12% and 4.43%, respectively.

For the compound `Nc1ncc(-c2cccc(S(N)(=O)=O)c2)c2scc(-c3ccc(F)c(Cl)c3)c12`, the inhibition was 98.1% in [1]; -0.67% in experiment [2]; 5.44% in experiment [3]; 3.88% in experiment [4]; 5.82% in experiment [5]; 3.89% in [6]. Moreover, the inhibition in experiment [7] is 50.5%; in experiment [8], 12.9%; in experiment [9], 52.4%; in experiment [10], 10.7%; in [11], 54.6%; in experiment [12] it was 14%. Also, the inhibition in [13] is 56.7%; in experiment [14] it was 10.5%; in experiment [15], 50%; in experiment [16], 0.36%; in [17], 10.6%; in experiment [18] it was 4.62%. Further, the inhibition in experiment [19] was 3.25%; in experiment [20], 2.5%.

Consider `Nc1nc(-c2cccc(Cl)c2)c(-c2ccc3ncccc3n2)s1`, for which the inhibition in experiment [1] was 7.87%; in experiment [2] it was 1.78%; in experiment [3] it was 8.71%; in [4] it was 4.73%; in experiment [5], 6.56%; in experiment [6] it was -0.42%. Further, the inhibition in experiment [7] was -0.36%; in experiment [8] it was 2.31%; in experiment [9], 8.23%; in [10], 6.27%; in [11], 6.22%; in experiment [12], 7.27%. The inhibition turned out to be 16.1% in [13]; 5.14% in experiment [14]; 13.2% in experiment [15]; 2.09% in [16]; 7.21% in experiment [17]; 6.65% in experiment [18]. Further, the inhibition in experiment [19] came out at 7.33%; in experiment [20] it was 2.01%.
